# Results taken from PubChem BioAssay AID588511 (Johns Hopkins Ion Channel Center, 2011).
# Screen size: about 310,000 compounds; about 3,600 (1.2%) were called active.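 The calls were made as follows: active = ratio plate-corrected score three or more library SD toward inhibition, starting fluorescence score within five deviations; inactive = the rest.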 Shown is part of a subset that was picked to be rich in actives.
# Biological target: Anoctamin-1 (Mus musculus) (UniProt Q8BHY3)
# Assay: blockers of mouse ANO1 Ca-activated Cl channel – cell-based, HTS, primary screen (AID 588511);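 as to normalized B-score (activity score, 25-100; higher = stronger inhibition): score derived from kinetic fluorescence span divided by baseline fluorescence per well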
# Conditions: HEK293 TMEM16A/YFP iodide influx fluorescence, ionomycin; at 10 µM
# Chain of Anoctamin-1 (Mus musculus) (Q8BHY3 whole entry, looked up): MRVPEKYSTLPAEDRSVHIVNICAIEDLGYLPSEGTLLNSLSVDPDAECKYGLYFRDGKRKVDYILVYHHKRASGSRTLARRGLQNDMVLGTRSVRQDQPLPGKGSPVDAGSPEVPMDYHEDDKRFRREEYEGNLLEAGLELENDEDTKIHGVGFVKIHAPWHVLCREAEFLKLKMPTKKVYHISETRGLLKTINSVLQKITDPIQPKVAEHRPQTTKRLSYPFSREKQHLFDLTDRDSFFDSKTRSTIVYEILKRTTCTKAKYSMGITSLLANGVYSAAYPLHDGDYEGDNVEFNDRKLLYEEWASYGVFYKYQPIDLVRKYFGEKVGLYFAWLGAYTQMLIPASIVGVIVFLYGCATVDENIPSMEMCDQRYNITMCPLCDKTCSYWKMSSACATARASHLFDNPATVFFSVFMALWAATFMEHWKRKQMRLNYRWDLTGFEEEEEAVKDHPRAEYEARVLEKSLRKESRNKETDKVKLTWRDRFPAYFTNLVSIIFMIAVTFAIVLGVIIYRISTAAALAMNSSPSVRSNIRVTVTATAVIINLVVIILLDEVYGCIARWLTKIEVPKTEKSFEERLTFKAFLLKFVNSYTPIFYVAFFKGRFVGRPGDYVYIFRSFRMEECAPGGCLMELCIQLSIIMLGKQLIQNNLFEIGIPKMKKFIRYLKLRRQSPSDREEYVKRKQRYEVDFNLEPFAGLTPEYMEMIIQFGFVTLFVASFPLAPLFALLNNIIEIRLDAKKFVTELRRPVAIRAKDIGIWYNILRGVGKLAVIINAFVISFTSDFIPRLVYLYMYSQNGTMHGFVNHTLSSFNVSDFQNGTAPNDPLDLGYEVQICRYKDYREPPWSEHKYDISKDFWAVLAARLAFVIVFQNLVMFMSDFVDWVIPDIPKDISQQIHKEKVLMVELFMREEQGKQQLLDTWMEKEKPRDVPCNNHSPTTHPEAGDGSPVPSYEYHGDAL
row,Structure (SMILES),"normalized B-score (activity score, 25-100; higher = stronger inhibition)"
1,O=C(Nc1ccccc1)c1ccccc1NC(=O)C(F)(F)F,100 (active)
2,S=c1[nH]nc(NCCc2ccccc2)s1,inactive
3,O=S(=O)(N1CCCCC1)N1CCNCC1,inactive
4,FC(F)(F)c1cccc(NC(=S)Nc2cccc(Cl)c2)c1,100 (active)
5,C=C(C)C(=O)Nc1cccc(C(C)=O)c1,inactive
6,O=C(COc1cc(Cl)c(Cl)cc1Cl)NC(=O)NC1CCCC1,inactive
7,CC1(C)CC(=O)C=C(N2CCCC2)C1,inactive
8,CS(=O)(=O)N(CC(=O)N1CCOCC1)c1cccc(Cl)c1Cl,inactive
9,C=CCOc1ccc(/C=C/C(=O)OC(C)C(=O)Nc2ccc(NC(C)=O)cc2)cc1 (stereo not drawn),inactive
10,O=C(C1CCCO1)N1CCN(S(=O)(=O)c2ccc(Br)cc2)CC1 (stereo not drawn),inactive
11,CCOc1cc(/C=N/NC(=O)c2cccc(S(=O)(=O)N3CCOCC3)c2)ccc1OCC(=O)N(C)C,inactive
12,Fc1ccc(-c2nnc(CSc3nnc(-c4ccc5c(c4)OCO5)o3)o2)cc1,inactive
13,Cc1oc2nc(SCC(=O)Nc3ccc(S(N)(=O)=O)cc3)nc(NC(=O)c3ccccc3)c2c1C,inactive
14,CC(=O)N1CCCc2cc(S(=O)(=O)N3CCCC(C(=O)N4CCN(c5cccc(Cl)c5)CC4)C3)ccc21 (stereo not drawn),100 (active)
15,Cc1ccsc1C(=O)N[C@@H](C)c1nnc2ccccn12,inactive
16,COc1cccc(OC)c1C(=O)Nc1sc2c(c1C(N)=O)CCCC2,inactive
17,O=C(COC(=O)[C@H](Cc1ccccc1)NC(=O)c1cccs1)Nc1cc(F)ccc1F,inactive
18,C#CCOCCOCCOCCNc1nc(N2CCN(C(=O)CCCCCCCCCCNC(=O)Cn3cc(CCCCCN)nn3)CC2)nc(N2CCN(C(=O)CCCCCCCCCCNC(=O)[C@H](CO)n3cc(CCCSC)nn3)CC2)n1,inactive
19,COc1ccc(-c2nc(SCC(=O)N3CCCC3)n[nH]2)cc1,inactive
20,COc1ccc(C(=O)N2CCCCC2C(=O)Nc2ccc(-n3nc(C)cc3C)cc2)o1 (stereo not drawn),inactive
21,O=C(CSCc1ccc(Cl)cc1)N1CCN(Cc2ccc3c(c2)OCO3)CC1,100 (active)
22,COc1ccc(OC)c(NC(=O)CN(C)CCOc2ccc(Br)cc2)c1,inactive

row,Structure (SMILES),"normalized B-score (activity score, 25-100; higher = stronger inhibition)"
1,COc1ccccc1CNC(=O)CSc1nc(=O)n(Cc2ccncc2)c2c1CCC2,inactive
2,Cc1ccc(C)n1-c1ccncc1,inactive
3,COC(C(=O)Nc1ccc(C(C)=O)cc1)c1ccccc1 (stereo not drawn),inactive
4,COc1ccc(Cl)cc1NC(=O)CCS(=O)(=O)c1cc2c(cc1C)NC(=O)CO2,100 (active)
5,CCOC(=O)C1CCN(Cc2nnc(-c3cccc(Br)c3)o2)CC1,inactive
6,N#CCSc1nc2c(c(=O)n1Cc1ccccc1)C1(CCCC1)Cc1ccccc1-2,inactive
7,CCN1CC=C2C(C#N)=C(N)C(C#N)(C#N)[C@H](c3ccoc3)[C@H]2C1,inactive
8,CN(C)c1ccc(/C=C2\NC(=S)N(Cc3ccccc3)C2=O)cc1,inactive
9,Cn1c(SCc2ccc(F)cc2)nnc1-c1ccncc1,inactive
10,O=C(CCCN1C(=O)/C(=C\c2ccccc2)SC1=S)Nc1ccccc1O,inactive
11,Cc1c(CN2CC[C@@H](N3CCN(c4ccccn4)CC3)[C@H](O)C2)[nH]c2ccc(F)cc12,inactive
12,Cc1c(C)c2c(OCC(=O)N[C@@H](C(=O)O)c3ccccc3)cc3c(c2oc1=O)CCC(C)(C)O3,100 (active)
13,Cc1ccc(NC(=O)C(=O)NCc2ccc(/C=N/NC(=O)c3c(C)nc4cc(C)ccn34)o2)cc1,inactive
14,CC1CCCCC1NC(=O)c1cc(=O)[nH]c2ccccc12 (stereo not drawn),inactive
15,COc1cc(C(=O)N(C)Cc2cccc(OC)c2OC)ccc1OCC(=O)Nc1cccc(C(F)(F)F)c1,100 (active)
16,CCCCOC(=O)CCCc1ccc([N+](=O)[O-])cc1[N+](=O)[O-],inactive
17,Cc1ccc(C)c(N2CCN(C(=O)CCCCCn3c(=S)[nH]c4ccc(N5CCOCC5)cc4c3=O)CC2)c1,inactive
18,COC(=O)c1ccccc1NS(=O)(=O)c1ccc2[nH]c(=O)[nH]c2c1,inactive
19,CCn1ccnc1CN(C)C(=O)c1cc(COc2ccc(-n3cncn3)cc2)on1,inactive
20,O=C(Nc1cccc(Cl)c1Cl)c1ccccc1NC(=O)C1CC=CCC1C(=O)O (stereo not drawn),inactive
21,CC(=O)NC1C(Oc2ccc(C=O)cc2)OC(COC(C)=O)C(OC(C)=O)C1OC(C)=O (stereo not drawn),inactive
22,C=CCNC(=O)C1CC2c3ccccc3C1c1ccccc12 (stereo not drawn),inactive

row,Structure (SMILES),"normalized B-score (activity score, 25-100; higher = stronger inhibition)"
1,CCNC(=O)NNC(=O)C1CC(c2cccs2)=NO1 (stereo not drawn),inactive
2,Cc1ccccc1CSc1nnc(CCCCCNC(=O)OC(C)(C)C)o1,100 (active)
3,O=C(NCc1ccncc1)NC12CC3CC(CC(C3)C1)C2,inactive
4,CCC(C)c1ccccc1N1CC(C(=O)N2CCN(S(=O)(=O)c3ccc(F)cc3)CC2)CC1=O (stereo not drawn),inactive
5,CC(=O)NCCc1ccc(S(=O)(=O)Nc2ccc(C)c(S(=O)(=O)N3CCOCC3)c2)cc1,inactive
6,COc1ccc(CCNC(=O)c2ccccc2OCc2ccccc2)cc1,inactive
7,CCC(=O)NC(Nc1nc2ccc(C)cc2s1)(C(=O)OC)C(F)(F)F (stereo not drawn),inactive
8,COc1cccc(-c2nc(CS(=O)(=O)CC(=O)NCCc3ccc(OC)c(OC)c3)c(C)o2)c1,inactive
9,CCCCCCCCCCCCN1C(=O)CSC1c1cccnc1 (stereo not drawn),25 (active)
10,Fc1cc(F)c2nc(Nc3nc4c(F)cccc4s3)sc2c1,100 (active)
11,CC1CCN(C(=O)c2cccc(S(=O)(=O)N3CCCc4ccccc43)c2)CC1,inactive
12,Nc1nc(SCC(=O)Nc2cc(C(F)(F)F)ccc2Cl)[nH]c(=O)c1NC(=O)c1ccco1,inactive
13,Cc1csc(=Nc2ccccc2)n1CCO,inactive
14,O=C(NCc1ccccn1)C1CCN(S(=O)(=O)c2ccc(Br)cc2)CC1,inactive
15,COc1cccc(C(=O)NNS(=O)(=O)c2ccc(F)cc2)c1,inactive
16,COc1ccc(C(=O)OCC(=O)Nc2ccc3[nH]c(=O)[nH]c3c2)c(OC)c1OC,inactive
17,Oc1c(Cl)cc(Cl)c(Cl)c1Cc1c(O)c(Cl)cc(Cl)c1Cl,100 (active)
18,O=C(Nc1ccc(-c2ccc3nncn3n2)cc1)C1CCCCC1,inactive
19,Cc1ccc(N2CC(C(=O)Nc3ccc(S(=O)(=O)N4CCCC4)cc3)CC2=O)cc1C (stereo not drawn),inactive
20,Cc1ccccc1C(=O)N1CCC(C(=O)Oc2ccc(C#N)cc2)CC1,inactive
21,CN(C)CCCN1C(=O)CSC1c1ccc([N+](=O)[O-])cc1 (stereo not drawn),inactive
22,Cc1ccc2c(c1)N(CC(=O)N1CCCc3ccccc31)C(=O)C(C)O2 (stereo not drawn),100 (active)

row,Structure (SMILES),"normalized B-score (activity score, 25-100; higher = stronger inhibition)"
1,CS(=O)(=O)c1sc(C(=O)NC(=S)Nc2ccc(OC(F)(F)F)cc2)c2c1C=CCC2,inactive
2,COC(=O)c1ccccc1NC(=O)c1ccccc1NS(C)(=O)=O,inactive
3,CCN1CCCC1CNC(=O)Cn1cnc2ccc(S(=O)(=O)N3CCC(C)CC3)cc2c1=O (stereo not drawn),25 (active)
4,CSCCC(C(=O)NC1=NCCS1)N1C(=O)c2ccccc2C1=O (stereo not drawn),inactive
5,OC(c1ccccc1)C(CN1CCOCC1)c1ccccc1 (stereo not drawn),inactive
6,Cc1ccc(-c2csc(-c3c[nH]c4ccccc34)n2)cc1,100 (active)
7,COc1ccc(S(=O)(=O)NCCCCOc2ccc(Cl)cc2)cc1,25 (active)
8,CC(OC(=O)c1ccc(-n2cnnn2)cc1)C(=O)NCc1ccccc1 (stereo not drawn),inactive
9,COc1cc(OC)c(S(=O)(=O)Nc2ccccc2C(=O)O)cc1S(=O)(=O)Nc1ccccc1C(=O)O,inactive
10,Cc1ccccc1Cn1c(=O)[nH]c2ccccc21,inactive
11,Cn1c(=O)n(C)c2cc(S(=O)(=O)N3CCCc4ccccc43)ccc21,25 (active)
12,COc1ccc(OCCCn2cccc2/C=C2/C(=N)N3OC(C)=CC3=NC2=O)cc1,25 (active)
13,CC(C)Nc1nc(N(c2ccccc2)c2ccccc2)nc(-n2ccnc2)n1,inactive
14,O=C(O)c1ccc(Cn2c(=S)[nH]c3cc(Cl)ccc3c2=O)cc1,inactive
15,CCCn1nnnc1NCc1ccc(OC)cc1,inactive
16,CCOC(=O)N1CCN(C(=O)c2ccc3nc4cc(Cl)ccc4c(=O)n3c2)CC1,inactive
17,O=C(NC(=S)Nc1ccc(S(=O)(=O)N2CCOCC2)cc1)c1ccccc1[N+](=O)[O-],inactive
18,Cc1ccc(C)c(N2CCN(C(=O)CCCCn3c(=O)[nH]c4ccccc4c3=O)CC2)c1,25 (active)
19,CCSc1nsc(NC(=O)Nc2ccccc2OC)n1,inactive
20,O=c1[nH]c(SCc2cccc(F)c2)nc2ccccc12,inactive
21,CCOC(=O)c1cc(=O)c2ccc(OCc3ccccc3)cc2o1,inactive
22,COC(=O)c1ccccc1NC(=S)NC(=O)c1ccccc1F,inactive

row,Structure (SMILES),"normalized B-score (activity score, 25-100; higher = stronger inhibition)"
1,CC(=O)NCCc1nc2cc(NC(=O)c3ccccc3)ccc2n1C,inactive
2,COc1ccc(-c2nc(CCNC(=O)c3ccc(Br)o3)cs2)cc1,100 (active)
3,CC1(C)O[C@@H]2CC3C4C[C@H](F)C5=CC(=O)C=CC5(C)C4C(O)CC3(C)[C@]2(C(=O)CO)O1 (stereo partly drawn),inactive
4,COc1ccc(C(=O)COC(=O)CNC(=O)c2cccs2)cc1Br,inactive
5,COc1ccc(CCNc2cc(C)nc3c(-c4ccc(Cl)cc4)c(C)nn23)cc1OC,inactive
6,Cc1nn(-c2ccc([N+](=O)[O-])cc2)c(N)c1-c1ccccc1,inactive
7,CC1CCN(S(=O)(=O)c2ccc3ncn(CC(=O)N(C)C4CCCCC4)c(=O)c3c2)CC1,inactive
8,COc1ccc(S(=O)(=O)N2CCN(C(=S)NCC3CCCO3)CC2)cc1OC (stereo not drawn),inactive
9,OCC[C@H]1C[C@@H](O)[C@H](O)[C@@]2(OCCc3ccccc32)O1,inactive
10,CC(=O)Nc1ccc(Sc2ccccc2C(=O)N2CCCC2)cn1,inactive
11,Cc1cc(=O)oc2c3c(cc(OCC(=O)N[C@H](C(=O)O)c4ccccc4)c12)OC(C)(C)CC3,inactive
12,COC(=O)CNS(=O)(=O)c1ccc(OC)cc1,inactive
13,O=C(Nc1ccccc1)c1ccc2c(c1)OCCCO2,inactive
14,Cc1nc2c(ncn2-c2ccccc2)c(=O)n1NC(=O)CN1CCCC1,inactive
15,Cc1ccc(CNC(=O)c2ccc(CS(=O)Cc3cccc(Cl)c3)o2)cc1 (stereo not drawn),inactive
16,COc1cc(N2C(=O)CC3(CCCC3)CC2=O)cc(OC)c1OC,inactive
17,C=C(C)Cn1c(C)cc(C)c(S(=O)(=O)c2ccccc2C)c1=O,100 (active)
18,CC(C)(C)c1ccc(CCC2OCC(CN3CCOCC3)O2)cc1 (stereo not drawn),inactive
19,COC(=O)C1=C(C)NC(=O)CC1c1ccccc1OC (stereo not drawn),inactive
20,CN1OC(COC(=O)c2ccc(Cl)cc2)CC1c1ccccc1 (stereo not drawn),100 (active)
